Unmarked numbers belong to inactive results. Active and inactive are the calls of the source. Calls come from the whole dose curve; as a rule, active = well fitted curve in the direction sought with a large enough effect in the repeat runs; inconclusive = weak or mixed curves; inactive = flat fitted curve, though single readings scatter.
% is set by controls: 0 for no effect and ±100 for the full control effect.

The nature of the experiment: qHTS assay to test for compound auto fluorescence at 460 nm (blue) in HepG2 cells (AID 720687). Particulars: autofluorescence 405/460 nm, 1 h; series mostly up to 91.3 µM. From the text:
U.S. Tox21 Program National Center for Advancing Translational Sciences [NCATS] NIH Chemical Genomics Center [NCGC] U.S. Environmental Protection Agency [EPA] National Institutes of Environmental Health Sciences [NIEHS] National Toxicology Program [NTP] U.S. Food and Drug Administration [FDA] Tox21 Assay Overview: Compound auto fluorescence often interferes with screening of the compound library against various biological targets and signaling pathways. Some of these compounds may have fluorophoric properties. Such properties may interfere with the assay outputs resulting in false positives and/or negatives. To decrease such complications and ensure the compound activities are relevant in terms of biological response, the Tox21 10K compound library was screened for auto fluorescence. From the fluorophores used as reporter signals in our screening assays, the auto fluorescence equivalencies of compounds against three fluorophores have been evaluated: Triamterene, Fluorescein and Rose Bengal sodium for blue, green and red fluorescence, respectively. The fluorescence intensities were measured using Excitation/Emission wavelengths at 405/460nm, 485/535nm and 540/590nm for blue, green and red labels, respectively. This assay includes the blue fluorescence data.
Tox21 Assay Protocol Summary: 2,000 HepG2 cells in 5 uL of culture medium (MEM containing 10% FBS) per well were dispensed into black wall/clear bottom 1536-well plates using a Multidrop Combi Dispenser (ThermoFisher Scientific, Waltham, MA). The assay plates were incubated overnight at 37 C to allow cell attachment to the well bottom, followed by the transfer of 23 nL compound or DMSO vehicle by a pintool work station (Kalypsys , San Diego, CA). After the assay plates were incubated for 1 hr at 37 C and 5% CO2, fluorescence intensities in the assay plates were measured by an Envision (PerkinElmer, Shelton, CT) plate reader using three labels for measuring blue, green and red fluorescence at […] 460, 535 and 590 nm respectively.
For `NS(=O)(=O)c1ccccc1OC(F)(F)F`, the result was inactive.
For `CC(=O)OC(C(=O)c1ccccc1)c1ccccc1` (stereo not given), the result was inactive.
For `CC1=CC[C@H](CC=O)C1(C)C`, the result was inactive.
`COc1ccc(/C=N/NC(=O)c2ccncc2)cc1OC`: the call was inactive.
Consider `CCCCC/C=C/CC(=O)OC`, for which the compound was classed as inactive.
As for `Cc1nc2ccccc2c(=O)o1`, the call was inactive.
On the same count and under the same terms, as for `CC(C)COC(=O)COc1ccc(Cl)cc1Cl`, the entry is “inactive”; as for `CCCCC[Si](OCC)(OCC)OCC`, “inactive”.
Still for that read-out and setting: as for `O=C(/C=C/c1ccccc1)NCCO`, the entry is “inactive”; as for `O=C1NC2NC(=O)NC2N1` (stereo not given), “inactive”; as for `Nc1ccc(/C=C/c2ccc(N)cc2S(=O)(=O)O)c(S(=O)(=O)O)c1`, “inactive”.
On the same count and under the same terms, to `CC(=O)Nc1ncc([N+](=O)[O-])s1` belongs “inactive”; to `O=c1[nH]c(=O)c2ccccc2o1`, “inactive”.
Regarding `CCCCCCCC[Si](OCC)(OCC)OCC`, the result was inactive.
For `CC(C)COC(=O)CCCCC(=O)OCC(C)C`, the outcome was inactive.
`NCCc1ccn[nH]1`: the fluorescence, % of fluorescent control is -0.0013% [at 18.6 µM].
Turning to `C=C(C)C(=O)OC`, the compound was classed as inactive.
The same measure, in the same setting: as for `CCNC(=O)/C=C/c1cccc(Br)c1`, the entry is “inactive”; as for `CCN(CCC#N)c1ccccc1`, “inactive”.
On the same count and under the same terms, to `Cc1cccc(NC(=S)N(C)C)c1` belongs “inactive”.
As for `Cc1ccccc1C(=O)N1CC/C(=N\OS(=O)(=O)O)c2ccc(Cl)cc21`, the compound was classed as inactive.
On the same count and under the same terms, as for `O=C(O)Cc1cccc(-c2cc(CCCCCCc3ccc(O[C@H]4O[C@H](CO)[C@@H](O)[C@H](O)[C@@H]4O)c(-c4cccc(CC(=O)O)c4)c3)ccc2O[C@H]2O[C@H](CO)[C@@H](O)[C@H](O)[C@@H]2O)c1`, the entry is “inactive”; as for `CC(=O)/C=C/c1ccco1`, “inactive”; as for `Oc1ccccc1Cc1ccccc1O`, “inactive”.
In the case of `O=c1[nH]c(=O)c2[nH]c(=O)[nH]c2[nH]1`, the compound was classed as inactive.
Same read-out and setting: to `COc1cc(C=O)ccc1OC(=O)C(C)C` belongs “inactive”.
Take `C=CCOC(=O)c1ccc(C(=O)OCC=C)c(C(=O)OCC=C)c1`: the compound was classed as inactive.
Same read-out and setting: as for `CC(=O)Nc1ccc(C)cc1`, the entry is “inactive”; as for `C=CCOc1c(Br)cc(C(C)(C)c2cc(Br)c(OCC=C)c(Br)c2)cc1Br`, “inactive”; as for `O=C(O)CCNC(=O)c1ccccc1`, “inactive”.
On to `CCCCCC(=O)OCC`, for which the result was inactive.
In the case of `CCCCC(C)C(=O)O` (stereo not given), the compound was called inactive.
`O=C(COCCOCCOCC(=O)Nc1c(I)cc(I)c(C(=O)O)c1I)Nc1c(I)cc(I)c(C(=O)O)c1I`: the call was inactive.
With `CCOC(=O)CC(CC(=O)OCC)(OC(C)=O)C(=O)OCC`, the outcome was inactive.
The same measure, in the same setting: as for `COC(=O)CCC(=O)O`, the entry is “inactive”; as for `OC(CCN1CCCCC1)(c1ccccc1)c1ccccc1`, “inactive”.
Still for that read-out and setting: as for `O=C(CN1CCN(Cc2ccc3c(c2)OCO3)CC1)N1c2ccccc2Sc2ccccc21`, the entry is “inactive”.
Turning to `O=S1(=O)CCCC1`, the result was inactive.
`C=CCOCC(O)CCl` (stereo not given): the call was inactive.
The same measure, in the same setting: to `CCC(O)C(C)(C)C` (stereo not given) belongs “inactive”.

These data come from PubChem BioAssay (Tox21).
